Source: PubChem
Pf apPOL block: Pf-apPOL inhibitors, biochemical, fluorescence | Plasmodium falciparum apicoplast DNA polymerase (apPOL) | Recombinant Pf-apPOL, molecular beacon fluorescence, 1.5 h | inhibition, % at 10 µM | 210,000 compounds, 0.25% hits
mHTT-CaM PPI inh: mutant huntingtin-calmodulin interaction inhibitors – biochemical, AlphaScreen, primary screen; AlphaScreen His-mHTT/GST-CaM binding, luminescence; P42858; 190,000 compounds, 3.6% hits; inhibition, % at 15 µM;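 note: 0% = both proteins with DMSO and 100% = one protein alone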
Target sequence (P42858 whole entry, looked up, stated change not applied): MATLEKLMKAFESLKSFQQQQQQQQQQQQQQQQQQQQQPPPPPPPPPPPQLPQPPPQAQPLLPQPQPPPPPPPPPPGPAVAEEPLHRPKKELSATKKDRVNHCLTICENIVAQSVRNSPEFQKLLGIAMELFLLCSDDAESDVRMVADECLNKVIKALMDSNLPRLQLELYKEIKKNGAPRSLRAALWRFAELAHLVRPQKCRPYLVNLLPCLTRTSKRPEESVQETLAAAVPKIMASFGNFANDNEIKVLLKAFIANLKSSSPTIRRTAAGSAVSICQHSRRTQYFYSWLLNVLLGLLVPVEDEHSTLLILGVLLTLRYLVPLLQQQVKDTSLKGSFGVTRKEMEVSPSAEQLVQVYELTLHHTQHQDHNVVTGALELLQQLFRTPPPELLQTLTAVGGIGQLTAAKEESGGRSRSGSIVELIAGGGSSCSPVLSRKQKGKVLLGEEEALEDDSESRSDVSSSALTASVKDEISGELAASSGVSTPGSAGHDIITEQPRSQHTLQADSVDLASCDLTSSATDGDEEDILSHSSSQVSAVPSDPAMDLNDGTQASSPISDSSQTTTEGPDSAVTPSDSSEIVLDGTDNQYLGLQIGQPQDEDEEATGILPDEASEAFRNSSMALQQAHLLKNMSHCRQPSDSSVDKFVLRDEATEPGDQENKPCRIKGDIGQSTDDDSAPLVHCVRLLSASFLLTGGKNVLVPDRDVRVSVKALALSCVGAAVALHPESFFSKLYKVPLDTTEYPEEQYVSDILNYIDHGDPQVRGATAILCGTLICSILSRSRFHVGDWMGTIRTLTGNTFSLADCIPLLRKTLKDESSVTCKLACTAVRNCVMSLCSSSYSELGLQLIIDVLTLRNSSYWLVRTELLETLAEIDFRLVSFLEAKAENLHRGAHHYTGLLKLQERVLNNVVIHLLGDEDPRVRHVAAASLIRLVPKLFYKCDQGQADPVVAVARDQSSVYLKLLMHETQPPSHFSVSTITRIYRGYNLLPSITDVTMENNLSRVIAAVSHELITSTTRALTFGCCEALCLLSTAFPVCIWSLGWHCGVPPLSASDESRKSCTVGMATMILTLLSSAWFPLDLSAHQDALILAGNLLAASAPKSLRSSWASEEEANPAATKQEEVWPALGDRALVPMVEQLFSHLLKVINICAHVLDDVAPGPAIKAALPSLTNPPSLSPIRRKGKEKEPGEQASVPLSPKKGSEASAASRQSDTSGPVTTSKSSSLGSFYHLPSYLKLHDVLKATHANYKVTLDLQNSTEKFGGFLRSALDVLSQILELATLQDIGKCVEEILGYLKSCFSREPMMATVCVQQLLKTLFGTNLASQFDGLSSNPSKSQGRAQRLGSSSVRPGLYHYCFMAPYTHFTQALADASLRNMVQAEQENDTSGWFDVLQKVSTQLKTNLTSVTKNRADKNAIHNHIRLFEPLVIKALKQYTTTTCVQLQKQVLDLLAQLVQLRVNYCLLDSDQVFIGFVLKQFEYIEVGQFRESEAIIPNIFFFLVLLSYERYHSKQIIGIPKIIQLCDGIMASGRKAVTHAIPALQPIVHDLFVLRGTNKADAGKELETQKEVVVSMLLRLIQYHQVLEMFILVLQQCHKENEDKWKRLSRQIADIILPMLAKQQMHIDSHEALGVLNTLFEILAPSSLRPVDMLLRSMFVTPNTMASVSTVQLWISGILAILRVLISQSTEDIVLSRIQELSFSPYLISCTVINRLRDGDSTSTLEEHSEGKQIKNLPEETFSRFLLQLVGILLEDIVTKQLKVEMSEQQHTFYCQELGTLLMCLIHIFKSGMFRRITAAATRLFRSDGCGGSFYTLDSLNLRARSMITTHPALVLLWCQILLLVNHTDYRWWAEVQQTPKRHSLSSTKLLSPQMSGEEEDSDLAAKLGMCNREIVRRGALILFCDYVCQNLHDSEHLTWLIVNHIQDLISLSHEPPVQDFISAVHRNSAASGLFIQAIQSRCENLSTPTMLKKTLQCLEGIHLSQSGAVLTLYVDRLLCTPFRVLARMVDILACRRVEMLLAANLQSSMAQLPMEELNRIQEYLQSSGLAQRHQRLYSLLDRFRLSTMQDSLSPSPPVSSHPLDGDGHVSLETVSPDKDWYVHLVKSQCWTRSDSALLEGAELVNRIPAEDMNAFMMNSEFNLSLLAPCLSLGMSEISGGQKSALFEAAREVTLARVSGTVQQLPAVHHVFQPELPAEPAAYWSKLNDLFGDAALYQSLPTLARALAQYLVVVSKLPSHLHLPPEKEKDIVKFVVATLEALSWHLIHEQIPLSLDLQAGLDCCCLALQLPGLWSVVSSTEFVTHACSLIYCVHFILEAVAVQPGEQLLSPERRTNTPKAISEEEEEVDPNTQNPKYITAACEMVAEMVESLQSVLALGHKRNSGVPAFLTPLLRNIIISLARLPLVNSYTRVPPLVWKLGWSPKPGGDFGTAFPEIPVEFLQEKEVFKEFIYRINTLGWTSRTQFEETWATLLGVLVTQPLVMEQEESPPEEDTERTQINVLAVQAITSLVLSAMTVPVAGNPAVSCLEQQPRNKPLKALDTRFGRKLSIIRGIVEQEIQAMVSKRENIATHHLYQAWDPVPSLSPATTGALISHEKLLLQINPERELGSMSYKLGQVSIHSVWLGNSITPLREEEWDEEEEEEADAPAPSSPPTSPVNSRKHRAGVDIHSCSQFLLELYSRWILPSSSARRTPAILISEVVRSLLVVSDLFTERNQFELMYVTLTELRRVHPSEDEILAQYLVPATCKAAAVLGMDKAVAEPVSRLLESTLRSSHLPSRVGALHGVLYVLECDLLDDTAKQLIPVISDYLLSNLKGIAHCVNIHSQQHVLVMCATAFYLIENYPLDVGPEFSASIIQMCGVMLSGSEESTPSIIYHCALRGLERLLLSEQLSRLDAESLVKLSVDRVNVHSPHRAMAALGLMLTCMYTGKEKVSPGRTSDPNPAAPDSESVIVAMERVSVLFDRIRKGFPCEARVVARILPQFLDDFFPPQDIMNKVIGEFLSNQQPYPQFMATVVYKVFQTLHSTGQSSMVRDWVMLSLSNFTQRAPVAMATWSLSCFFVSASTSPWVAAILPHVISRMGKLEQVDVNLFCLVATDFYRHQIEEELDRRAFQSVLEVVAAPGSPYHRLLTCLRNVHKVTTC
The depositor's hits bear a star; . = no result given. The list is not random: actives were taken first. Their share in the collection is about 3.5%. Cut-off read from the data, not from the text of the source: active = inhibition above about 50%; inactive = the rest.

SMILES	Pf apPOL block	mHTT-CaM PPI inh
COc1cccc(C(=O)N2CC(C)C(c3nc(-c4ccccc4)no3)C2)c1OC (configuration not stated)	-3	2
COc1ccc(CN2CCC(C(=O)NCc3ccccc3Cl)CC2)c(OC)c1	-5	-1
Cc1ccc2c(c1)NC1(CCN(C(=O)c3ccc(F)cc3)CC1)c1cccn1-2	-5	87*
O=C(Nc1nnc(-c2ccsc2)o1)c1ccccc1F	-5	40
CCOc1ncccc1C(=O)Nc1cccc(-c2ccc3nnc(C)n3n2)c1	-4	-6
Cc1ccccc1OCC(=O)NCC#CCN1CCCC1	-6	-5
Cc1cccc(N2CCN(C(=O)c3ccc4c(c3)N(C)C3CCCCN3C4=O)CC2)c1 (configuration not stated)	-1	2
Cc1cc2[nH]c(C(=O)Nc3cccc(Cl)c3C)c(CN3CCOCC3)c2s1	15	36
Cc1ccnc(NC(c2cccc(C)n2)c2ccc3cccnc3c2O)c1 (configuration not stated)	3	87*
C=CCc1ccccc1OCC(O)CN1CCN(c2ccc(F)cc2)CC1 (configuration not stated)	-13	75*
O=C(Nc1ccc(N2CCOCC2)c(Cl)c1)c1ncn[nH]1	2	82*
CCOC(=O)C1CCc2sc(NC(=O)c3cccc(-n4cnnn4)c3)nc21 (configuration not stated)	15	4
Cc1ccc2[nH]c3c(c2c1)CCCC3NCCCO (configuration not stated)	-1	14
CCn1cnc2ccc(-c3noc(Cc4ccccc4Cl)n3)cc21	-1	7
CC1CN(S(=O)(=O)C(C)C)CC1c1nc(-c2ccncc2)no1 (configuration not stated)	-7	-7
CCn1cc(SCC(=O)Nc2cc(C(F)(F)F)ccc2Cl)c2ccccc21	-6	-37
COc1ccccc1C1CCN(S(=O)(=O)c2ccc(Cl)cc2)CC1	6	.
COc1ccc(NC(=O)c2cnn3c(-c4ccncc4)ccnc23)c(OC)c1	-1	9
COc1ccc(C(Nc2cc(C)ccn2)c2ccc3cccnc3c2O)cc1OC (configuration not stated)	3	100*
COc1ccc(C2(CNC(=O)c3ccc(OC)c([N+](=O)[O-])c3)CCCC2)cc1OC	1	9
O=C(c1ccc(Cl)cc1)N1CCC2(CC1)Nc1ccccc1S(=O)(=O)N2	-2	-6
CCc1ccc(S(=O)(=O)N=C2C=C(Nc3ccccc3OC)C(=O)c3ccccc32)cc1	0	93*
COc1ccc(Nc2nc(N(C)C)nc3nccnc23)cc1	-20	55*
O=C(c1cccc(Cl)c1)N1CCC(=O)N([C@H](COCc2cccc(Cl)c2)Cc2ccccc2)CC1	-6	100*
COc1ccc(Cl)cc1Nc1nc(-c2ccccn2)cs1	0	56*
SMILES	Pf apPOL block	mHTT-CaM PPI inh
N#C/C(=C\c1ccc2c(c1)OCO2)c1[nH]nc(N)c1C#N	-3	20
O=C(Cc1cccs1)OCc1cc(-c2ccc(F)cc2F)on1	2	-99
O=C(CSc1cc(NCc2ccc(Cl)cc2)ncn1)Nc1ccc(F)cc1F	-7	-6
Cc1ccnc(NS(=O)(=O)c2ccc(Cl)cc2)c1	0	-1
OCCN(CCO)CC(O)COCC12CC3CC(CC(C3)C1)C2 (configuration not stated)	-3	100*
Cc1ccc(NC(=O)N2CCC(n3c(-c4ccoc4)nc4cccnc43)C2)cc1C (configuration not stated)	-3	2
O=C(CSc1ccncc1)N1CC2CN(S(=O)(=O)c3cccc(F)c3)CC(C1)O2	-1	-4
COc1cc(O)ccc1C1CC(=O)Nc2c1c(C)nn2-c1nc2ccccc2s1 (configuration not stated)	-3	6
CC(C)C(=O)Nc1ccc(C(=O)NCCNS(=O)(=O)c2ccc3c(c2)OCCO3)cc1	-3	-8
CC(=O)Nc1ccc2c(c1)ncn2-c1ccccc1	0	3
CCOCC(=O)NC1CC(O)C(CO)C1 (configuration not stated)	1	-8
Cc1oc2ccn(Cc3ccc(F)cc3)c(=O)c2c1C(=O)N1CCN(C(C)C)CC1	-4	-5
CC(=O)Nc1ccccc1C(=O)C(=O)Nc1ccc(Cl)cc1Cl	-4	6
COc1ccc(C)cc1NC(=O)c1cc(C)n(CCN(C)C)c1C	3	51*
O=S(=O)(c1ccccc1)c1nc(C(c2ccccc2)c2ccccc2)oc1N1CCOCC1	2	26
COc1ccccc1-c1coc2c(CN3CCCC3)c(O)ccc2c1=O	1	1
COc1ccc(-c2ccc(OC)c([C@H]3[C@@H]4C=CCC[C@@]4(C)C(=O)N3Cc3ccccc3)c2)cc1OC	-2	76*
O=c1c([N+](=O)[O-])c(O)c2ccccc2n1-c1ccccc1	-3	-6
COc1cc(OC)c2c(-c3ccccc3)cc(=O)oc2c1C(CCN1CCCCC1)c1ccc(N(C)C)cc1 (configuration not stated)	-9	100*
CCOc1ccc(S(=O)(=O)N=C2C=C(Nc3cccc(C)c3)C(=O)c3ccccc32)cc1	2	82*
COc1ccc(C2Oc3c(OC)cccc3C3CC(c4cccs4)=NN32)cc1 (configuration not stated)	-15	50*
